Sampled rows, rich in hits. Any-hit rate of the full collection: about 3.3%.
PHOSPHO1 block: inhibitors of human PHOSPHO1 phosphatase; Q8TCT1; recombinant PHOSPHO1, absorbance phosphatase assay; inhibition, % at 13.3 µM; 290,000 compounds, 1.1% hits; AID 1565; in the data active = inhibition above about 60%
Target sequence (Q8TCT1 whole entry, looked up): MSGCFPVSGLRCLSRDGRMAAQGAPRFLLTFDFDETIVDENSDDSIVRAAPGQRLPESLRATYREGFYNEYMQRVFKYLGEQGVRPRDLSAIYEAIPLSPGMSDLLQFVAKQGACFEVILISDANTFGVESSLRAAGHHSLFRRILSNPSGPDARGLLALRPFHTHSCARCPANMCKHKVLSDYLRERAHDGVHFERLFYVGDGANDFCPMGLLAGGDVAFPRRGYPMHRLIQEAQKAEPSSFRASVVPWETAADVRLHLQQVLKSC
Cl transport mod: modulators of human KCC2 chloride dependent transport | KCC2 cells, thallium flux FluoZin-2 fluorescence | Q9H2X9 | B-score of Tl+ flux slope (higher = more flux/activation; lower = inhibition) at 10 µM | 190,000 compounds, 2.2% hits;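 active = thallium flux slope and its plate-corrected score both differing from the plate sample mean at a set confidence after two filtering rounds, in either direction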;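 note: slope of fluorescence scaled to starting intensity during 10 to 20 s after thallium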
Efflux pump inh: blocks antifungal efflux pumps in multiplex yeast assay | S. cerevisiae Candida pump triplex, Nile Red efflux | inhibition, % at 10 µM | 330,000 compounds, 0.44% hits | AID 485275;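 active = plate passing quality check with inhibition over a set limit, or well fluorescence over plate mean plus 4 SD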;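 note: Nile Red retained in pooled yeast measured as flow cytometry median fluorescence; 0% = buffer negative control and 100% = Enniatin B positive control; higher means more Nile Red kept so more efflux inhibition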
Calb FLC: C. albicans growth modulation with fluconazole; C. albicans CaCi-2 (fluconazole-resistant clinical isolate) + fluconazole, Alamar Blue growth, 48 h; growth inhibition, % (no concentration beside the values); 300,000 compounds, 0.57% hits;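 active = growth inhibition above about 58% in most replicates, limit read from the data, passing the limit was not always enough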;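 note: all wells also contain fluconazole at 8 µg/ml as a sub-toxic cotreatment; 0% = median of DMSO wells and 100% = median of geldanamycin control wells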
H9c2 protect: modulators protecting cardiomyocytes from myocardial damage | protection from H2O2 cell death, % at 20 µM | AID 588492 | 360,000 compounds, 0.63% hits | H9c2 cardiomyocytes, H2O2 injury protection, ATPLite, 2 h;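 active = compounds giving at least 50% protection of heart cells from peroxide-induced death in the single-dose screen, raw or plate-pattern-corrected value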;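 note: 0% = DMSO wells with peroxide and 100% = DMSO wells without peroxide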
Numbers without * were called inactive; . = not tested or not shown.

SMILES | PHOSPHO1 block | Cl transport mod | Efflux pump inh | Calb FLC | H9c2 protect
COc1cccc(-c2nc(CS(=O)(=O)CC(=O)N3CCOCC3)c(C)o2)c1 | -68.1 | . | 0.1 | 2.5 | -2.3
O=C(O)c1nn(CC(=O)N2CCCCCC2)c(=O)c2ccccc12 | 31.7 | 0.695 | 0.1 | -11.1 | 49.4
COc1ccc([N+](=O)[O-])cc1NC(=O)C1C2C=CC(C2)C1C(=O)O (configuration not stated) | 18.7 | . | -0.1 | 8.0 | 2.9
Cc1ccc(S(=O)(=O)NNc2nc3ccccc3nc2C(F)(F)F)cc1 | 92.3* | . | 0.1 | -1.9 | 14.1
CCCCNC(=O)CSc1nnc(-c2cccc(S(=O)(=O)N3CCOCC3)c2)o1 | . | . | -0.2 | . | -5.4
CCN(CC(=O)NCc1cccs1)C(=O)c1cccc(S(=O)(=O)N(C)C)c1 | . | . | 0.0 | . | 3.2
C=CCNC(=O)c1c(Br)cnn1-c1ccc(C)cc1 | 41.2 | -0.76 | 0.0 | 13.7 | -2.3
Cc1nc(NC(C)c2ccccc2)sc1C(=O)Nc1ccccc1 (configuration not stated) | 60.9* | 0.595 | -1.3 | -10.9 | 3.4
CCCN(CC(=O)Nc1ccccc1OC)C(=O)CSc1ccc(Br)cc1C | . | . | 0.2 | . | -3.9
Cc1c(O)cc2n(c1=O)-c1ccc(Cl)cc1C2(C)C | 8.0 | -0.00667 | -0.1 | 109.0* | 0.8
CC(OC(=O)Cn1[nH]c(=O)c2ccccc2c1=O)C(=O)Nc1ccc(F)cc1Cl (configuration not stated) | . | . | 0.0 | -0.2 | 67.0*
COc1ccccc1NC(=O)c1cc2c(s1)-c1ccccc1S(=O)(=O)C2 | 17.7 | 0.0192 | 0.0 | 0.7 | 16.4
Cc1cc(F)ccc1S(=O)(=O)Nc1ccc(C(=O)N2CCCCCC2)cc1 | . | . | 0.1 | . | -1.4
N#Cc1cccc(C(c2nnnn2C2CCCC2)N2CCCCCC2)c1 (configuration not stated) | 62.3* | 0.147 | -0.1 | 5.7 | -9.3
O=C(OCC(=O)N1CCCCC1)c1ccc2c(c1)C(=O)N(Cc1ccco1)C2=O | . | . | -0.1 | . | -3.5
O=c1[nH]c(-c2ccncc2)nc2ccccc12 | 98.0* | . | -0.2 | -0.9 | 39.3
CCOC(=O)/C(C#N)=C/c1cccc(C)c1 | 11.5 | -0.836 | 0.1 | -1.0 | -2.6
Oc1ccc(-n2cccc2/C=N/n2cnnc2)cc1 | 32.8 | -1.91 | 0.1 | 1.4 | -1.7
CCOc1ccc(-c2nnc3ccc(SCc4ccc(C(=O)OC)o4)nn23)cc1 | 95.4* | -1.49 | 0.1 | -0.1 | 11.5
NC(=O)C1CCCN(Cc2c(C(=O)N3CCc4ccccc4C3)nc3ccc(Cl)cn23)C1 (configuration not stated) | 19.0 | . | -0.1 | 3.1 | 3.7
COc1ccc(CCNC(=O)c2ccc(-c3cccc([N+](=O)[O-])c3)o2)cc1OC | 30.5 | -1.75 | -0.2 | -4.6 | 39.9
C=CCN1C(=O)c2ccc(C(=O)N(CC(C)C)c3c(N)n(CCCC)c(=O)[nH]c3=O)cc2C1=O | . | . | 0.0 | 6.2 | -4.8
O=C(N/N=C/c1c(O)ccc2ccccc12)c1ccc[n+](CCO)c1 | 24.4 | -0.313 | -0.1 | -4.5 | 56.5*
CNC(=S)N=Nc1c(O)[nH]c2ccc(C(C)C)cc12 | -4.5 | 6.59* | -0.1 | 10.1 | 8.6
CC(C)CC(=O)NCc1ccc2[nH]c3c(c2c1)CCCC3 | 13.3 | -0.439 | 0.1 | 119.0* | -3.9
SMILES | PHOSPHO1 block | Cl transport mod | Efflux pump inh | Calb FLC | H9c2 protect
O=c1[nH]cc(N=Cc2cc(Cl)cc(Cl)c2O)c(=O)[nH]1 | 23.9 | . | 0.1 | -1.5 | 49.4*
CC(C)C[C@H]1CN=C(Nc2ccccc2)N1CCCC1CCCCC1 | 9.6 | . | 0.0 | 76.6* | -27.3
Cc1nc(NCCCn2ccnc2)c2oc3ccccc3c2n1 | -6.0 | -0.00643 | 0.1 | 2.6 | 0.7
Cc1cc(C)cc(OCC(=O)NNC(=S)NC(=O)C2CC2)c1 | -106.9 | . | 0.1 | 118.8* | 22.7
COc1cc2c(cc1Cl)C(=O)C(F)(c1ccccc1)C(=O)N2 (configuration not stated) | -10.4 | -0.272 | 0.3 | 12.2 | -1.7
O=C(Nc1nnc(C2CC2)o1)c1ccc(S(=O)(=O)N2CCc3ccccc3C2)cc1 | 11.2 | 1.35 | 0.1 | 61.8 | 20.2
CS(=O)(=O)N1CCN(c2ccc(NC(=O)c3cccnc3Cl)cc2)CC1 | 100.3* | . | 0.1 | 0.8 | 10.0
Cc1cc(O)c(C)c(O)c1/C=N/NC(=O)c1cccnc1 | 49.6 | . | -0.2 | -4.2 | 51.3*
CSc1nc(SCC(=O)O)c2sc3nc(-c4ccccc4)c4c(c3c2n1)CCC4 | -44.0 | 6.11* | . | -7.1 | -5.4
CN1CCN(C(=S)c2ccc(-c3cc(Cl)ccc3Cl)o2)CC1 | 27.7 | 0.9 | 0.0 | -55.4 | -4.1
CC(=O)c1ccc(N(CC(=O)NC2CCCC2)C(=O)CNC(=O)c2cccs2)cc1 | 0.0 | . | 0.2 | 19.6 | 0.8
COc1ccc(Cc2nn3c(Cn4nnc5ccccc54)nnc3s2)cc1 | 68.9* | 0.159 | 0.2 | -10.1 | -9.1
CCOC(=O)C1CCCN(S(=O)(=O)c2ccc3c(c2)CC(C)N3C(=O)C2CC2)C1 (configuration not stated) | 35.9 | . | -0.1 | -0.4 | -6.0
CCN1C[C@@H]2[C@@H]3C(=O)N(Cc4ccccc4)C(=O)[C@@H]3[C@](C)(C1=O)N2C(=O)c1ccc(C(F)(F)F)cc1 | . | . | . | . | -0.3
CCc1nn2c(=O)cc(COc3ccc(/C=C4\C(=N)N5N=C(C)SC5=NC4=O)cc3)nc2s1 | 60.6* | -0.851 | -0.1 | 7.9 | 1.8
C=CCNc1nc(-c2ccccn2)nnc1-c1ccccc1 | 15.2 | . | 0.1 | -88.1 | 73.0*
CN1CCC(N(C)C(=O)c2ccc(Cl)c(S(=O)(=O)Nc3cc(Cl)ccc3Cl)c2)CC1 | . | . | -0.1 | . | 4.2
Cc1ccccc1OCC(=O)N/N=C/c1cccc2cccnc12 | 28.0 | . | 0.2 | 4.3 | 40.0
Cc1cccc(-n2ncc(C(=O)NC3CCCC3)c2C2CCN(C(=O)OC(C)(C)C)CC2)c1 | 19.1 | . | 0.1 | 11.0 | 4.7
COc1ccc(CNC(=O)CSc2nnc3c(n2)[nH]c2ccccc23)cc1 | 50.8 | . | 0.5 | -1.4 | -2.0
COc1ccc(Cl)cc1NC(=O)CN(C)C(=O)CCc1nc2ccccc2c(=O)[nH]1 | . | . | 0.1 | . | 73.2*
CCOC(=O)N1CCN(C(=O)c2c(-c3ccccc3Cl)noc2C)CC1 | 32.3 | . | 0.1 | 3.4 | 3.4
Cc1ccc(C(=O)O/N=C/c2c(N3CCOCC3)n(C)c3ccccc23)cc1 | 12.2 | -0.673 | -0.1 | 110.1* | -0.7
CCOc1ccc(S(=O)(=O)NN)cc1 | 92.4* | 0.69 | -0.3 | -3.6 | 2.7
CCOC(=O)C(=O)N(C)c1c(CC)nc2c(OCc3ccccc3C)cccn12 | . | . | . | . | -0.4
SMILES | PHOSPHO1 block | Cl transport mod | Efflux pump inh | Calb FLC | H9c2 protect
Clc1ccc(OCCn2ccnc2)c(Cl)c1 | 14.0 | 0.496 | 0.0 | 0.4 | -5.9
CSc1ccc(/C=C/C(=O)OCC(=O)NC2CCS(=O)(=O)C2)cc1 (configuration not stated) | . | . | -0.1 | . | -8.1
NC(=O)NC(Cc1ccccc1)C(=O)NNC(=O)COc1ccccc1Cl (configuration not stated) | . | . | 0.1 | . | 3.7
CN(C)CCCOC(=O)c1sc2ccccc2c1Cl | 39.5 | -1.1 | 0.0 | -22.6 | -0.7
O=C1C(NS(=O)(=O)c2cccs2)=C(N2CCN(c3ccccc3)CC2)C(=O)c2ccccc21 | 76.1* | -0.0189 | -0.1 | 24.8 | -13.9
Cc1ccccc1C(C(=O)NCc1ccccc1)N(Cc1ccco1)C(=O)c1ccccn1 (configuration not stated) | 42.0 | -0.637 | -0.1 | -9.9 | 50.6*
CCC(=S)/C=C1\Sc2ccccc2N1CCCS(=O)(=O)O | 64.4* | 0.135 | -0.1 | 0.1 | 0.3
Oc1sc(C=Nc2ccc(F)cc2)c2ccccc12 | 64.9* | . | 0.0 | 10.6 | -5.6
CN(C)c1cccc(C(=O)Nc2ccc(S(=O)(=O)Nc3nccs3)cc2)c1 | . | . | 0.1 | . | 1.4

High-throughput results: PubChem, several laboratories
